Screens: PubChem BioAssay, National Center for Advancing Translational Sciences (NCATS)
RORgamma inh – blocks mouse ROR gamma transcriptional activity; P51450; Drosophila S2 Gal4-RORgamma UAS-luciferase reporter, 20 h; Potency, µM (top dose mostly 53.6 µM), for the others: top-dose activity change, negative = inhibition, actives largely listed as inhibitors; 5.4% of 310,000 active; AID 2551; note: nearly all actives have a fitted effect of over 60% in size
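ROR gamma transcriptional activity was tracked as Gal4-UAS luciferase output in stably transfected Drosophila Schneider cells, with compound added 1 hr before 700 uM copper sulfate induction and a 20 hr ambient-temperature incubation.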
Gal4-VP16 FLuc – Gal4-VP16 reporter inhibition counter-screen; 3.5% of 310,000 active; Potency, µM (highest dose often 53.6 µM), without a hit: at the top dose activity, negative = inhibition, actives largely listed as inhibitors; Drosophila S2 Gal4-VP16 UAS-luciferase, luminescence, 20 h; AID 2546;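 note: Gal4-VP16 expression switched on by copper sulfate through the metallothionein promoter; nearly all actives have a fitted effect of over 50% in size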
PLK1 PBD inh – blocks phosphopeptide binding to human PLK1 polo-box domain. P53350. Plk1 PBD binding of FITC phosphopeptide, fluorescence polarization. Potency, µM, inactives show max response, negative = inhibition, hits mostly inhibitors. 2.8% of 360,000 active; note: series mostly up to about 57 µM; nearly all actives have a fitted effect of over 65% in size
Target sequence (P53350 whole entry, looked up, the tested form may be a part): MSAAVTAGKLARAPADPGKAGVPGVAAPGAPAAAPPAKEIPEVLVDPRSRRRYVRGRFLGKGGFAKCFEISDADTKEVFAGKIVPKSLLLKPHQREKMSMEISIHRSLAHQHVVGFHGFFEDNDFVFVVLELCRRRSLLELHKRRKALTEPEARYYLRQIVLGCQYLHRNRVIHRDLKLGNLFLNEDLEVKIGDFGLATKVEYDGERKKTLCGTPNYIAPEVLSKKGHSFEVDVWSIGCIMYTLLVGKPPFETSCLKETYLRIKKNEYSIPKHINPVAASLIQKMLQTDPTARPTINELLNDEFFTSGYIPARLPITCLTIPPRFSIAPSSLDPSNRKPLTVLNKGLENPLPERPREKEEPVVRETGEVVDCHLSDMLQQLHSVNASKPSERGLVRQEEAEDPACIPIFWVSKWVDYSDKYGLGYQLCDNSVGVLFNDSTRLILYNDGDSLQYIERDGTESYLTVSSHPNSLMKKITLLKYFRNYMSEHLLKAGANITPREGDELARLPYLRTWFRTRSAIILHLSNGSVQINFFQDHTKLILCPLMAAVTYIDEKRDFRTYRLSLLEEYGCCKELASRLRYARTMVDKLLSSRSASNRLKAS
Sfp inh – Sfp phosphopantetheinyl transferase inhibition; Q9F4F7; Biochemical Sfp PPTase activity, qHTS; Potency, µM, for inactives: largest response in the series, negative = inhibition, hits mostly inhibitors; 3.5% of 310,000 active; AID 1490;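 note: the enzyme is Sfp with the accession as filed and its product quenches rhodamine fluorescence; 0% = enzyme reaction without inhibitor and -100% = no enzyme wells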
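Step 1, compound plus 15 nM Sfp-PPTase, 15 min, room temperature. Step 2, add rhodamine-CoA (5 uM) and BHQ-2-YbbR (12.5 uM). Step 3, read 525/598 nm fluorescence at 0 and 30 min.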
ALDH1A1 inh – ALDH1A1 (human) enzyme inhibition; Purified ALDH1A1, NADH fluorescence, propionaldehyde substrate; Potency, µM (doses to about 75.3 µM), for the others: top-dose activity, negative = inhibition, hits mostly inhibitors; 7.3% of 220,000 active; AID 1030; active = well fitted inhibition curve with a large enough effect, not every such curve was filed as active; inconclusive = small, poorly fitted or top-dose-only effect, or another doubt; inactive = no such curve, though single readings can be large or run the other way;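 note: plate controls were no enzyme wells and a reference inhibitor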
An asterisk follows results filed as active; ? = inconclusive; / = not tested or not shown; [ ] = dose if it differs, or a comment. Shown are actives, neighbours in structure and some others; about 12% of the full set was active somewhere. Unless noted, calls come from the whole dose curve; as a rule, active = well fitted curve in the direction sought with a large enough effect; inconclusive = small, poorly fitted or top-dose-only effect, or another doubt; inactive = no such curve, though single readings can be large; an effect the other way counts as inactive or inconclusive. Unless noted, % is set by controls: 0 for no effect and ±100 for the full control effect; potency is the fitted concentration of half-maximal effect.

SMILES | RORgamma inh | Gal4-VP16 FLuc | PLK1 PBD inh | Sfp inh | ALDH1A1 inh
O=C(N/N=C/c1ccsc1)c1ccccn1 | -4% | 11% | -14% | ? | -3%
Cc1cc(O)c(C(=O)c2ccccc2C(=O)O)cc1C | 10% | -11% | -2% | 4% | 18µM*
O=c1[nH]c(C2CCCN(S(=O)(=O)c3cccc(F)c3)C2)nc2c1nnn2Cc1ccccc1 (stereo not given) | ? | -11% | -13% | -1% | /
CCN(C[C@H]1N[C@@](CC)(C(=O)OC)[C@H]2C(=O)N(C)C(=O)[C@@H]12)C(=O)COC | / | / | -14% | / | /
Cc1noc(C)c1C(=O)N1CCC2(CCCN(C(c3ccccc3)c3ccccc3)C2)CC1 | ? | 1% | / | -9% | -1%
COc1ccc(Nc2cccccc2=O)cc1 | 0% | 15% | 1% | 12% | 6%
COc1ccc(N2C(=O)C(Cl)=C(Nc3ccccc3O)C2=O)cc1 | ? | -22% | 12µM* | 45µM* | 16µM*
CN(C)C(=O)c1ccc(-c2cc(NCc3ccccc3)ncn2)cc1 | 0% | 1% | / | 27% | ?
O=C(NCc1ccccn1)c1cc(-c2ccc(-c3ccccc3)cc2)nc2ccccc12 | ? | -20% | ? | 25µM* | ?
Cc1ccc(/C=N/NC(=S)NC(C)C)o1 | 1.4µM* | 2.8µM* | -20% | 1% | -9%
CN(C)C(CNC(=O)c1ccc2c(=O)n(-c3ccccc3F)c(=S)[nH]c2c1)Cc1ccccc1 (stereo not given) | 7% | -1% | -1% | 16% | 13µM*
Cn1cc(P(=O)(N2CCOCC2)N2CCOCC2)cc1P(=S)(N1CCOCC1)N1CCOCC1 | -40% | -6% | 11µM* | 20µM* | ?
CN(C)CCC1(c2ccccc2)CCN(C)C1=O (stereo not given) | / | / | -7% | / | /
CCOc1ccc(/C=N/NC(=S)NC2CC3CCC2C3)cc1 (stereo not given) | 5µM* | ? | 3% | 15% | ?
CCOc1cc([N+](=O)[O-])cc(/C=C2/NC(=O)N(Cc3ccccc3F)C2=O)c1O | 9% | -7% | -15% | -16% | 2.2µM*
COc1ccc(Cc2nc3ccc(C(=O)N4C[C@@H](C)O[C@@H](C)C4)cc3o2)cc1OC | ? | ? | -1% | 11% | /
O=C(COc1nsnc1N1CCOCC1)N/N=C/c1ccccc1O | 0.71µM* | 3.2µM* | 5% | -7% | ?
COc1ccc(/C=C(/C(=O)c2ccc(Cl)cc2Cl)n2cncn2)cc1 | -16% | -3% | -22% | 4% | 8.9µM*
CN(C)c1ncnc2ccc(-c3cccc(NS(C)(=O)=O)c3)cc12 | ? | -9% | / | 30% | 27%
CN(CC(CC(=O)Nc1nncs1)c1ccccc1)S(=O)(=O)c1ccccc1 (stereo not given) | -28% | -19% | -15% | -5% | 8.9µM*
c1ccc(CCNc2ccc3ncc(-c4cccc5ccccc45)n3n2)nc1 | / | / | 0% | / | /
CCCn1c(NCc2ccccn2)nc2ccccc21 | 14µM* | -61% | -6% | ? | -12%
CCCn1nc(C(=O)NNC(=O)CCCOc2ccc(OC)cc2)c2ccccc2c1=O | / | / | 3% | / | /
CCN(CC)c1ccc(N=Nc2ncn[nH]2)cc1 | -29% | -26% | 9% | 8.9µM* | 8%
COc1cc2c3c(c1)C1(C(=O)N3C(C)(C)C=C2C)C(C#N)=C(N)Oc2cc(O)ccc21 (stereo not given) | 18% | -14% | -6% | -8% | 3%
SMILES | RORgamma inh | Gal4-VP16 FLuc | PLK1 PBD inh | Sfp inh | ALDH1A1 inh
Cc1ccc(C(c2cc(Br)ccc2O)N2CCSCC2)cc1 (stereo not given) | / | / | 5% | / | /
C=CCN1C(=O)NC(c2ccc(OC)cc2)(C(F)(F)F)S/C1=C(\C#N)c1nnc(N2CCOCC2)n1-c1ccccc1 (stereo not given) | 4.5µM* | 13µM* | ? | 7% | ?
Cl/C(=C\n1cncn1)c1ccc(Cl)cc1Cl | -3% | -5% | / | 8% | ?
c1ccc(CN2CCN(c3nc(-c4ccccn4)nc4ccccc34)CC2)cc1 | 1.4µM* | 2.8µM* | -6% | -17% | ?
COc1ccc(/C=C/C(=O)OCC(=O)NCC2CCCO2)cc1 (stereo not given) | 20% | 2% | -8% | 5% | ?
COc1ccc(CNc2nc(-c3ccc4c(c3)OCO4)nc3ccccc23)c(OC)c1 | 13% | 0% | / | ? | 3%
COc1ccc(Oc2ccc3c(C(F)(F)F)cc(C(F)(F)F)nc3n2)cc1 | 34% | -4% | -7% | 13% | 17%
Cn1c(=O)n(Cc2ccccc2F)c(=O)c2c1nc1n2CCN1Cc1ccco1 | 17% | -1% | -6% | 8% | 7.9µM*
O=C(CCl)c1ccc2c(c1)CCN2C(=O)C1CCCCC1 | ? | -24%[10 µM] | 0.75µM* | 4% | ?
COc1ccccc1N(C1=NCCCS1)S(=O)(=O)c1ccc(C(C)(C)C)cc1 | 29% | -12% | -21% | 6% | 0.22µM*
NC(=O)CC1Nc2cccc3cccc(c23)NC1=O (stereo not given) | 4% | -11% | -12% | -8% | ?
Cc1ccc(SC2=C(Sc3ccc(C)cc3)C(=O)c3ccccc3C2=O)cc1 | 28% | -6% | 1.7µM* | 7.1µM* | /
Cc1nn(C)c(C)c1S(=O)(=O)N1CCCC(C(=O)NC2CCCCCC2)C1 (stereo not given) | 24% | 15% | 27µM* | 16% | 13%
COc1ccc(NC(=O)CN(C)C(=O)/C=C/c2ccc(OCc3ccccc3)cc2)cc1 | 3% | -11% | 30µM* | 27% | /
COc1ccc(-n2c(Cc3cccn3C)nnc2SCC(=O)Nc2ccc3c(c2)OCO3)cc1 | 6% | -14% | -7% | -9% | 14µM*
CSCC[C@H](NC(=O)[C@@H]1CCCN1C(=O)[C@H](CCCN=C(N)N)NC(=O)[C@H](CC(C)C)NC(=O)[C@@H]1CCCN1C(=O)[C@@H](NC(=O)[C@@H](N)CCC(N)=O)C(C)C)C(=O)N[C@H](C(=O)N[C@@H](Cc1ccc(O)cc1)C(=O)N[C@@H](CCCCN)C(=O)O)[C@@H](C)O | -21% | -5% | / | 5% | /
CCOC(=O)c1cnc(-n2cc(C)cn2)nc1Nc1ccccc1OCC | 1.8µM* | -10% | 2% | 0% | 10%
COCCCNC(=O)c1ccc2c(=O)n(Cc3ccccc3OC)c(=S)[nH]c2c1 | -3% | -4% | 3% | -6% | /
c1coc(CNc2nc3ccccc3s2)c1 | -40% | -1% | -1% | -1% | /
COc1ccc(C)cc1NC(=O)C(Sc1nnnn1C)c1ccccc1 (stereo not given) | 0% | -23% | 1% | 14% | ?
O=C(NCc1ccccc1Cl)c1ccc2c(=O)n(CCCN3CCCC3=O)c(=S)[nH]c2c1 | -19% | -9% | -10% | 15% | 0.63µM*
CC(=O)N(C)c1ccc(N=C2C(=O)Nc3ccccc32)cc1 | -3% | -4% | -19% | 2% | /
Cc1ccc(N2C(=O)c3ccccc3C2O)nc1 (stereo not given) | 7.1µM* | ? | / | -8% | 3%
Cc1cc(NC(=O)c2cc(C(C)(C)C)oc2C)no1 | 13µM* | -15% | -8% | 17% | -2%
COc1ccc(CN(C(=O)c2cccc(OC)c2)C2CCS(=O)(=O)C2)cc1 (stereo not given) | 3% | -6% | -12% | 10% | /
Cc1ccc(S(=O)(=O)O[C@@H]2[C@H]([C@@H]3COC(C)(C)O3)O[C@H]3OC(C)(C)O[C@@H]32)cc1 | / | / | / | / | -2%[13.5 µM]
O=C(O)/C=C\C(=O)Nc1ccc(N2CCN(c3cccc(Cl)c3)CC2)cc1 | -19% | -10% | ? | -22% | 28µM*
